Here are results for one molecule from PubChem BioAssay AID504361 (National Center for Advancing Translational Sciences (NCATS), 2011).

Inconclusive results are not listed. The source made the active and inactive calls. Calls come from the whole dose curve; as a rule, active = well fitted curve in the direction sought with a large enough effect; inconclusive = small, poorly fitted or top-dose-only effect, or effect the other way, or another doubt; inactive = no such curve, though single readings can be large or run the other way.

A short description of this experiment: qHTS Assay for Identifying a Potential Treatment of Ataxia-Telangiectasia: Secondary assay (no NCS) SAR for Probe. From the text: NIH Chemical Genomics Center [NCGC] NIH Molecular Libraries Probe Centers Network [MLPCN] MLPCN Grant: MH089030-01 Assay Submitter (PI): Wei Zheng and Yosef Shiloh Ataxia-telangiectasia (A-T) is a devastating and progressive disease for which, there is no cure. Although A-T is a multisystem disease, it is stereotyped characterized by its neurological symptoms such as truncal ataxia, due to cerebellar cortical degeneration of the Purkinje and granule cells. Other symptoms of A-T are telangiectasias (dilated blood vessels), primary immunodeficiency, marked sensitivity to ionizing radiation (IR), chromosomal instability and predisposition to cancer. The underlying genetic cause of A-T is null mutations in the ATM (A-T mutated) gene. ATM is a nuclear serine/threonine kinase that functions as a master regulator of the cellular responses to double strand breaks (DSBs) in the DNA. Upon activation by DSBs, ATM phosphorylates a plethora of downstream targets, including KAP-1 on Ser82452. […] To screen for small molecules that will compensate for the loss of ATM in cells derived from A-T patients, we monitored KAP-1 phosphorylation as a readout for ATM-like activity using an AlphaLISA assay. […]
qHTS Assay Protocol: Step,Parameter,Value,Description 1. […] Readout, EnVision, EnVision plate reader. […] EnVision protocol for 1536-well AlphaScreen read (30ms excitation, 100ms read), about 10 min/plate.

Regarding `CC(=O)c1c(O)c(C)c(O)c(Cc2c(O)c3c(c(C(=O)/C=C/c4ccccc4)c2O)OC(C)(C)C=C3)c1O`, the result was inactive.
